These results are taken from PubChem BioAssay (NCI).

About 83,000 compounds went through this panel and 20% of them were active in at least one assay; those are over-represented in the sample as a whole.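 Method: cells in 96-well plates; compound added at one concentration; 48 h incubation; percent growth measured; values under 10 scored active.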 Activity calls are given as the source filed them.

This experiment has as its system TK-10 renal. In words: NCI-60 one-dose screen, 48 h (100 = growth as untreated, 0 = no growth, -100 = all killed). The settings on record: 10 µM unless noted.
As to `O=C(CN1CCOCC1)Nc1ccc(Cn2nnc3c2C(=O)c2nnn(Cc4ccc(NC(=O)CN5CCOCC5)cc4)c2C3=O)cc1`, the growth is 79.7% (inactive).

In the case of `COc1ccc(C(=O)/C=C/c2c(Cl)c3c(c(OC)c2Cl)OCC(=O)N3)cc1`, the growth was 57.3% (inactive).

Consider `CCOc1ccc(Nc2nc(-c3c(C)nc4ncccn34)cs2)cc1`, for which the growth is 54.1% (inactive).

Take `CC1=C(NCCN2CCCC2)C(=O)c2c(OCc3ccc(C(F)(F)F)cc3)cccc2C1=O`: the growth is 91.8% (inactive).

`CC/C(=C(\c1ccc(O)cc1)c1ccc(OCCN(C)CCN(C)C(=O)CCCCC(=O)c2c(C)[nH]c(/C=C3\N=C(c4ccc[nH]4)C=C3OC)c2C)cc1)c1ccccc1`: the growth is 119% (inactive).

Consider `O=C(CCCN1CCOCC1)Nc1ccc(Cn2nnc3c2C(=O)c2nnn(Cc4ccc(NC(=O)CCCN5CCOCC5)cc4)c2C3=O)cc1`, for which the growth was 116% (inactive).

`COc1ccc2nc3cc(Cl)ccc3c(N3CCN(c4nccc(NCc5ccccc5)n4)CC3)c2c1`: the growth is 62.6% (inactive).

As to `O=C1CC(c2nc3ccccc3[nH]2)CN1C1CCCCC1` (configuration not stated), the growth was 99.6% (inactive).

Take `O=C1Nc2ccccc2C12CC(c1ccc(Cl)cc1)=NN2` (configuration not stated): the growth is 115% (inactive).

Consider `O=C1/C(=C/c2ccc(Cl)cc2Cl)CN(S(=O)(=O)c2ccccc2)C/C1=C\c1ccc(Cl)cc1Cl`, for which the growth is -22.2% (active).

In the case of `O=C(CCCCN1CCOCC1)Nc1ccc(Cn2nnc3c2C(=O)c2nnn(Cc4ccc(NC(=O)CCCCN5CCOCC5)cc4)c2C3=O)cc1`, the growth was 13.6% (inactive).

For the compound `COc1ccc2nc3cc(Cl)ccc3c(N3CCN(c4nccc(Nc5ccccc5)n4)CC3)c2c1`, the growth was 65.6% (inactive).
